Some test systems named below: DU-145 prostate; K-562 leukemia; MALME-3M melanoma; MDA-MB-231 breast; RXF 393 renal; SF-268 CNS; SF-295 CNS; SF-539 CNS; UACC-257 melanoma; M14 melanoma; HCT-15 colon; HT29 colon; SNB-75 CNS; U251 CNS; PC-3 prostate; SK-MEL-5 melanoma; UACC-62 melanoma; LOX IMVI melanoma; SK-MEL-28 melanoma; SNB-19 CNS.
Holding throughout (assay): NCI-60 one-dose screen, 48 h (100 = growth as untreated, 0 = no growth, -100 = all killed)
Holding throughout (settings): 10 µM

The panel holds about 83,000 compounds, 20% with a hit somewhere; the sample as a whole holds those more often.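 Percent growth is the endpoint: 0 to 100 indicates growth inhibition (40 means 60% inhibition), 0 means no net growth, and negative values indicate cell death.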 A number with no mark means an inactive call. The source made the active and inactive calls. How the source made its calls: active means growth percent below 10; inactive means the rest.

Turning to `COc1cccc(C2(C)Nc3ccccc3-c3nc4ccccc4n32)c1` (stereo not given), the growth is 112% in the assay with DU-145 prostate; 100% in the assay on K-562 leukemia; 108% in the assay with MALME-3M melanoma; 101% in the assay on MDA-MB-231 breast; 111% in the assay with RXF 393 renal; 110% in the assay on SF-268 CNS. The growth with SF-295 CNS is 94.6%; in the assay on SF-539 CNS, 105%; in the assay with UACC-257 melanoma it was 110%; in the assay on M14 melanoma, 102%; with HCT-15 colon, 105%; in the assay on HT29 colon, 113%. Moreover, the growth is 103% with SNB-75 CNS; 101% in the assay on U251 CNS; 109% with PC-3 prostate; 101% in the assay with SK-MEL-5 melanoma; 102% with UACC-62 melanoma; 101% in the assay with LOX IMVI melanoma. Further, the growth in the assay with SK-MEL-28 melanoma was 107%.
As to `COc1cc2ccnc(C=O)c2cc1OC`, the growth in the assay with DU-145 prostate is 69.8%; in the assay on K-562 leukemia, 31.2%; in the assay on MALME-3M melanoma, 58.8%; in the assay on MDA-MB-231 breast, 75.3%; in the assay on RXF 393 renal, 67.6%; with SF-268 CNS, 92%. Further, the growth with SF-295 CNS was 96.5%; in the assay with SF-539 CNS it was 65.6%; in the assay with UACC-257 melanoma, 83.2%; in the assay on M14 melanoma, 67.8%; in the assay on HCT-15 colon, 27.9%; in the assay with SNB-75 CNS, 76.7%. Moreover, the growth in the assay with SNB-19 CNS was 88.3%; in the assay on U251 CNS, 91%; in the assay with PC-3 prostate, 90.7%; in the assay on SK-MEL-5 melanoma, 60.6%; with UACC-62 melanoma, 74%; in the assay with LOX IMVI melanoma, 41.8%. In addition, the growth with SK-MEL-28 melanoma is 79.5%.
As to `O=C(c1ccccc1)C(Nc1ccccc1)c1ccccc1` (stereo not given), the growth in the assay on DU-145 prostate is 100%; with K-562 leukemia, 90.5%; in the assay on MALME-3M melanoma it was 90%; with MDA-MB-231 breast, 89.7%; in the assay on RXF 393 renal it was 103%; in the assay on SF-268 CNS it was 93.1%. The growth was 90.7% in the assay with SF-295 CNS; 96.7% in the assay with SF-539 CNS; 93.4% in the assay with UACC-257 melanoma; 97.5% in the assay with M14 melanoma; 86.4% in the assay with HT29 colon; 79.6% in the assay on SNB-75 CNS. Moreover, the growth in the assay with SNB-19 CNS was 101%; in the assay on U251 CNS, 89.6%; with PC-3 prostate it was 75.5%; with SK-MEL-5 melanoma, 85.6%; in the assay with UACC-62 melanoma, 74.9%; in the assay with LOX IMVI melanoma, 86%. Moreover, the growth with SK-MEL-28 melanoma was 99%.
For the compound `COc1ccc(N2CCN(c3nc(-c4ccccc4)c(C#N)c(=O)[nH]3)CC2)cc1`, the growth was 107% with DU-145 prostate; 87.6% with K-562 leukemia; 80.8% in the assay on MALME-3M melanoma; 106% in the assay on MDA-MB-231 breast; 105% with RXF 393 renal; 108% with SF-268 CNS. In addition, the growth in the assay with SF-295 CNS is 102%; in the assay on SF-539 CNS it was 99.6%; with UACC-257 melanoma it was 109%; in the assay with M14 melanoma, 96.8%; in the assay with HCT-15 colon, 99.4%; in the assay on HT29 colon, 108%. For the same compound, the growth was 73.2% in the assay on SNB-75 CNS; 95.6% in the assay with U251 CNS; 96.4% with SK-MEL-5 melanoma; 94.8% in the assay on UACC-62 melanoma; 99.4% in the assay with LOX IMVI melanoma; 110% in the assay on SK-MEL-28 melanoma.
Consider `Cc1ccc(-n2c(-c3cc4c([nH]c5ccccc54)c(-c4cccc(O)c4)n3)n[nH]c2=S)cc1`, for which the growth is -16.6% (active) with DU-145 prostate; 9.64% (active) in the assay with K-562 leukemia; 41.3% in the assay on MALME-3M melanoma; -1.15% (active) in the assay on MDA-MB-231 breast; -50.5% (active) in the assay on RXF 393 renal; 9.02% (active) in the assay on SF-268 CNS. In addition, the growth was -17.2% (active) in the assay with SF-295 CNS; -27.3% (active) in the assay on SF-539 CNS; 2.43% (active) in the assay on UACC-257 melanoma; -40.1% (active) with M14 melanoma; 2.88% (active) in the assay on HCT-15 colon; 5.15% (active) in the assay with SNB-75 CNS. In addition, the growth in the assay on SNB-19 CNS is 4.47% (active); in the assay on U251 CNS it was -3.05% (active); in the assay with PC-3 prostate, 19.4%; with SK-MEL-5 melanoma, -17.5% (active); in the assay on UACC-62 melanoma, -40.3% (active); in the assay with LOX IMVI melanoma, -77% (active). Besides, the growth in the assay on SK-MEL-28 melanoma is 7.56% (active).
As to `Cc1ccc(-c2cc(C(=O)Nc3ccc(S(=O)(=O)N4CCCCC4)cc3)[nH]n2)c(O)c1`, the growth is 64.8% with DU-145 prostate; 17.9% in the assay with K-562 leukemia; 74% in the assay on MALME-3M melanoma; 56.1% with MDA-MB-231 breast; 50.7% with RXF 393 renal; 69.9% in the assay with SF-268 CNS. Besides, the growth in the assay with SF-295 CNS is 62.4%; in the assay with SF-539 CNS it was 48.8%; with UACC-257 melanoma, 52%; in the assay on M14 melanoma, 62.2%; in the assay with HCT-15 colon it was 23.5%; with SNB-75 CNS it was 81.6%. In addition, the growth in the assay on SNB-19 CNS was 69%; in the assay on U251 CNS, 39.3%; with SK-MEL-5 melanoma, 24.8%; in the assay with UACC-62 melanoma, 36.2%; in the assay with LOX IMVI melanoma, 54.3%; with SK-MEL-28 melanoma it was 78.7%.
For `CC(=O)Oc1c(C)c(C)c2c(c1C)CCC(C)(CC(=O)OCCCCCCCCCCC[P+](c1ccccc1)(c1ccccc1)c1ccccc1)O2` (stereo not given), the growth was -71.5% (active) in the assay on DU-145 prostate; -33.9% (active) with K-562 leukemia; -66.3% (active) with MALME-3M melanoma; -88.9% (active) in the assay with MDA-MB-231 breast; -89.5% (active) with RXF 393 renal; -72.3% (active) with SF-268 CNS. Moreover, the growth is -79.8% (active) in the assay with SF-295 CNS; -93.6% (active) in the assay with SF-539 CNS; -80.5% (active) in the assay with UACC-257 melanoma; -87.5% (active) in the assay with M14 melanoma; -69.3% (active) in the assay with HCT-15 colon; -47.8% (active) with SNB-75 CNS. The growth in the assay on SNB-19 CNS was -78.8% (active); with U251 CNS, -93.1% (active); in the assay on PC-3 prostate, -51% (active); in the assay on SK-MEL-5 melanoma, -96.7% (active); with UACC-62 melanoma it was -86.1% (active); in the assay with LOX IMVI melanoma, -92.6% (active). Besides, in the assay on SK-MEL-28 melanoma, the growth is -86.9% (active).
For `Cc1cc(Nc2cccc(F)c2)nc(NCc2ccccc2)n1`, the growth with DU-145 prostate was 22.8%; in the assay with K-562 leukemia it was 13.3%; in the assay on MALME-3M melanoma, 43.9%; in the assay with MDA-MB-231 breast, 20.9%; in the assay with RXF 393 renal it was 76.6%; in the assay with SF-268 CNS it was 40.4%. For the same compound, the growth with SF-295 CNS was 16.7%; with SF-539 CNS it was 56.8%; in the assay on UACC-257 melanoma it was 29.8%; in the assay on M14 melanoma, 28.5%; with HCT-15 colon, 15.6%; with SNB-75 CNS, 50.5%. The growth in the assay with SNB-19 CNS is 29.4%; in the assay with U251 CNS it was 11.7%; in the assay on PC-3 prostate it was 1.49% (active); in the assay on SK-MEL-5 melanoma, 33.9%; in the assay with UACC-62 melanoma, 16.7%; with LOX IMVI melanoma, 18.2%. Besides, the growth in the assay with SK-MEL-28 melanoma was 43.9%.

Values taken from PubChem BioAssay (NCI).
